Test results as given in PubChem BioAssay (Tox21).
“And” between values parts separate entries of the source, which are not always exact repeats. Identical values can stand only once. Records with an inconclusive call do not appear. The source made the active and inactive calls. Unless noted, calls follow the shape of the full dose curve.

How the values were obtained:
[1] = Nuclear factor erythroid 2-related factor 2/antioxidant responsive element (Nrf2/ARE) small molecule agonists: luciferase reporter gene qHTS assay in human keratinocytes (AID 1919969); also: nearly all actives have a fitted effect of over 35% in size; also: potency is read from the fitted curve at half-maximal effect
[2] = biological target: Gonadotropin-releasing hormone receptor (Homo sapiens) (UniProt P30968); experiment: Human gonadotropin-releasing hormone receptor (GnRHR) small molecule agonists, calcium flux assay in GnRHR-HEK293 cells (AID 1920063); also: nearly all actives have a fitted effect of over 35% in size
Gonadotropin-releasing hormone receptor (Homo sapiens), sequence (P30968 whole entry, looked up): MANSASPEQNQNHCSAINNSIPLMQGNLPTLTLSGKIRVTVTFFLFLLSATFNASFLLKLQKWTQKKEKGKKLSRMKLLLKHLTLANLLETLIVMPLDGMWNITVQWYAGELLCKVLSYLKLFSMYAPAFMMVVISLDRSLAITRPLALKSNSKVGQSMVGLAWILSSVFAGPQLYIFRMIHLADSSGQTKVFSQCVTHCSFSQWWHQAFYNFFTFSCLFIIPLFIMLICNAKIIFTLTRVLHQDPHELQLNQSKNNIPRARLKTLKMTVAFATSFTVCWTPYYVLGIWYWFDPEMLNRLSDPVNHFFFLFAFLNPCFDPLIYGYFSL
Method in brief: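 We seeded human GnRHR-expressing HEK293 cells for 18 hours, loaded them with calcium dye for an hour at 37 C, added test compounds, and recorded fluorescence intensity kinetically for three minutes.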

[3] = biological target: KiSS-1 receptor (Homo sapiens) (UniProt Q969F8); experiment: Human kisspeptin (KISS1R) small molecule agonists, calcium flux assay in KISS1R-HEK293 cells (AID 1920064; active = well fitted activation curve with a large enough effect in the repeat runs)
KiSS-1 receptor (Homo sapiens), sequence (Q969F8 whole entry, looked up): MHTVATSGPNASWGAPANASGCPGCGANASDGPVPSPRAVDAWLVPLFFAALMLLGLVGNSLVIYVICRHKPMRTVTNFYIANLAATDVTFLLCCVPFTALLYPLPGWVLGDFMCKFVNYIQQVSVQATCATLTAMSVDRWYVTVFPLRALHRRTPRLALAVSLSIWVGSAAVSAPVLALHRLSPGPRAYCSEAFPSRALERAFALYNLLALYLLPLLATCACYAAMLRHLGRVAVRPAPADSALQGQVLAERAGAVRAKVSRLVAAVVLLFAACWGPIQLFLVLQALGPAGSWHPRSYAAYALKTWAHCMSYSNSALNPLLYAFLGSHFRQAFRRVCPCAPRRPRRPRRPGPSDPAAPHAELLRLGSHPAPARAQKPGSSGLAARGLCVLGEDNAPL
Method in brief: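 Kinetic calcium assay, 1 s sampling over 3 min at Ex/Em 480/540, in HEK293 cells engineered with human KISS1R; compounds delivered in DMSO after 1 h dye loading.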

[4] = G protein-coupled receptor (GPCR) small molecule agonists, calcium flux assay: HEK293 wild type cell line counter screen (AID 1920065)
Method in brief: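 Calcium-sensitive dye, loaded 1 h at 37 C into cells cultured 18 h, reports compound-evoked calcium release as fluorescence (Ex/Em 480/540), measured over 3 min. Agonist mode; 15-point titrations, triplicate.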

[5] = p53 small molecule agonists, cell-based qHTS assay with human liver microsomes (AID 1963577)
Method in brief: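 p53RE-bla cells, 4,000/well, compound added after 5 h, with human liver microsomes 0.5 mg/mL and NADPH 0.5 mg/mL final; 16 h at 37 C, then LiveBLAzer 2 h RT, fluorescence.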

[6] = p53 small molecule agonists, cell-based qHTS assay with rat liver microsomes (AID 1963578)
Method in brief: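 p53RE-bla cells, 4,000/well, pre-incubated 5 h, then given compounds plus rat liver microsomes (0.5 mg/mL final) and NADPH (0.5 mg/mL final). Incubation 16 h at 37 C; beta-lactamase reporter read by LiveBLAzer fluorescence after 2 h at room temperature.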

[7] = p53 small molecule agonists, cell-based qHTS assay with human liver microsomes: qHTS cell viability counter screen (AID 1963579); also: nearly all actives have a fitted effect of over 45% in size; also: potency is read from the fitted curve at half-maximal effect
Method in brief: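 p53RE-bla cells, 4,000/well, dosed 5 hours after plating, with human liver microsomes (0.5 mg/mL final) plus NADPH (0.5 mg/mL final), 16 hours at 37 C. Viability read as CellTiter-Glo luminescence after 30 min at room temperature.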

[8] = p53 small molecule agonists, cell-based qHTS assay with rat liver microsomes: qHTS cell viability counter screen (AID 1963580); also: nearly all actives have a fitted effect of over 45% in size
Method in brief: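 Intracellular ATP, by CellTiter-Glo luminescence, defines viability. HCT-116 p53RE-bla cells, 4,000 per well, were compound-treated in the presence of rat liver microsomes and NADPH for 16 h at 37 C.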

[9] = p53 small molecule agonists, cell-based qHTS assay (AID 1963582; active = well fitted activation curve with a large enough effect in the signal ratio in the repeat runs, not every such curve was filed as active; the % refers to the signal ratio)
Method in brief: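 In this cell-based concentration-response screen, a p53 response element drives beta-lactamase; cells received DMSO-borne compounds after 5 h culture and were incubated a further 16 h before FRET substrate development.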

[10] = biological target: 5-hydroxytryptamine receptor 2A (Homo sapiens) (UniProt P28223); experiment: 5-hydroxytryptamine receptor 2A (HTR2A) small molecule agonists, cell-based qHTS assay (AID 1963587); also: nearly all actives have a fitted effect of over 30% in size; also: potency is read from the fitted curve at half-maximal effect
5-hydroxytryptamine receptor 2A (Homo sapiens), sequence (P28223 whole entry, looked up): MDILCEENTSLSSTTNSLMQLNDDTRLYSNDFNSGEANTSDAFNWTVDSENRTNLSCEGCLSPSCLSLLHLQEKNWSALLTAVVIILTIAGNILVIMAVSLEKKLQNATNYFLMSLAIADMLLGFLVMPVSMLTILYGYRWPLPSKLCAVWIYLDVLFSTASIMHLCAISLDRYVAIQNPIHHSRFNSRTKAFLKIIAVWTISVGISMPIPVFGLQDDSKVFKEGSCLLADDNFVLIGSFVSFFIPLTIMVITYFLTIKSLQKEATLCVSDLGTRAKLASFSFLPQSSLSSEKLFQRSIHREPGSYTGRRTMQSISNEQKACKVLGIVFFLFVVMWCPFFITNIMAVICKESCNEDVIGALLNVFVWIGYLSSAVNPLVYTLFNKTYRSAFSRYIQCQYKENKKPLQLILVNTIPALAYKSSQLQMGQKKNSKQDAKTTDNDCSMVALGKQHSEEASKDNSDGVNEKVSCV
Method in brief: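 Kinetic calcium-flux fluorescence (2 min, 1 sec intervals) after compound addition in agonist mode. HTR2A-CHO cells were cultured 18 h, then dye-loaded 1 h at 37 C.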

[11] = biological target: Muscarinic acetylcholine receptor M1 (Homo sapiens) (UniProt P11229); experiment: Cholinergic receptor muscarinic 1 (CHRM1) small molecule antagonists, cell-based qHTS assay (AID 1963588); also: nearly all actives have a fitted effect of over 40% in size
Muscarinic acetylcholine receptor M1 (Homo sapiens), sequence (P11229 whole entry, looked up): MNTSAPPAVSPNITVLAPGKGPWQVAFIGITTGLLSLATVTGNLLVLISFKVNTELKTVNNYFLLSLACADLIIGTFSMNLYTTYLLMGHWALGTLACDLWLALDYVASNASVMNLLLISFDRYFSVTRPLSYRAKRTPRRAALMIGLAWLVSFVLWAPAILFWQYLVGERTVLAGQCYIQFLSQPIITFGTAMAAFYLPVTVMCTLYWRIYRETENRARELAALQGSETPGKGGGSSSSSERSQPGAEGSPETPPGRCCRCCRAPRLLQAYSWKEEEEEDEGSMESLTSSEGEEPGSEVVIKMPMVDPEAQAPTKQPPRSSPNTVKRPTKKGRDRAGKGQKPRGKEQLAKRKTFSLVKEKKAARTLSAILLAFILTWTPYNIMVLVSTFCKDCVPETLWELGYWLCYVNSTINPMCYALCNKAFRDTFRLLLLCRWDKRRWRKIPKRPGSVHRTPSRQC
Method in brief: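 CHRM1-CHO calcium-flux assay, antagonist mode. Cells were seeded 18 h, dye-loaded 1 h at 37 C and given compound for 5 min at RT, then acetylcholine was added at 50nM. FDSS fluorescence was read 3 min; 15 concentrations, three runs.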

[12] = biological target: Muscarinic acetylcholine receptor M1 (Homo sapiens) (UniProt P11229); experiment: Cholinergic receptor muscarinic 1 (CHRM1) small molecule agonists, cell-based qHTS assay (AID 1963589); also: nearly all actives have a fitted effect of over 35% in size
Method in brief: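 Measures agonist-induced intracellular calcium rise. Stable human CHRM1 CHO line, 1 h dye load at 37 C, compounds from DMSO, kinetic fluorescence read.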

[13] = cAMP Responsive Elements (CRE) small molecule agonists, cell-based qHTS assay (AID 1963590)
Method in brief: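 A CRE-responsive beta-lactamase reporter in HEK 293T cells was used. Treatment ran 3 h at 37 C; detection used LiveBLAzer B/G FRET substrate for 2 h at room temperature.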

[14] = cAMP Responsive Elements (CRE) small molecule antagonists, cell-based qHTS assay (AID 1963591; active = well fitted inhibition curve with a large enough effect in the signal ratio in the repeat runs, not every such curve was filed as active; the % refers to the signal ratio)
Method in brief: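 HEK293T cells carrying a CRE-driven beta-lactamase reporter receive compound and NKH477 (0.25 uM final) for 3 h. Fluorescence from LiveBLAzer B/G FRET substrate is read after 2 h at room temperature.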

[15] = biological target: Beta-2 adrenergic receptor (Homo sapiens) (UniProt P07550); experiment: Adrenergic beta2 receptor (ADRB2) small molecule antagonists, cell-based qHTS assay (AID 1963592); also: series mostly up to about 92 µM; nearly all actives have a fitted effect of over 50% in size
Beta-2 adrenergic receptor (Homo sapiens), sequence (P07550 whole entry, looked up): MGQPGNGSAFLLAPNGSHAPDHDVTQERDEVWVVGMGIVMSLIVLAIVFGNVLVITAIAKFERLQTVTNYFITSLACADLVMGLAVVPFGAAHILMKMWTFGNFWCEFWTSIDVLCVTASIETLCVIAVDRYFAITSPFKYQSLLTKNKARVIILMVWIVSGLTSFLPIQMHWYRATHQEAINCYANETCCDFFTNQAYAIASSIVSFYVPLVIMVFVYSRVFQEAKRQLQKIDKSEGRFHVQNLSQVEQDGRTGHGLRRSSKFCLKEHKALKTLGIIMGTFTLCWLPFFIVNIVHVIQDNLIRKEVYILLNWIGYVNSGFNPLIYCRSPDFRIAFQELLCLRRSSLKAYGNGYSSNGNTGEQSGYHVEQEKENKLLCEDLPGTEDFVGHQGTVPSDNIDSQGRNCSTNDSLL
Method in brief: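 Cells (CHO, stable ADRB2 overexpression) incubated 18-20hr at 37C; compounds added from DMSO; agonist mix (1nM isoproterenol, 100uM IBMX, 25uM Ro-20-1724) added; 0.5hr RT; d2-cAMP and anti-cAMP-cryptate added; 1hr RT; 665/615 nm read.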

[16] = biological target: Beta-2 adrenergic receptor (Homo sapiens) (UniProt P07550); experiment: Adrenergic beta2 receptor (ADRB2) small molecule agonists, cell-based qHTS assay (AID 1963593);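 also: CHO cells stably overexpressing human ADRB2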
Method in brief: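 CHO cells stably over-expressing ADRB2 were plated overnight at 37C, then dosed with compounds plus a stimulation mix containing 100uM IBMX and 25uM Ro-20-1724 for 0.5hr at room temperature. cAMP was measured by HTRF competition, 1hr.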

[17] = biological target: D(2) dopamine receptor (Homo sapiens) (UniProt P14416); experiment: Dopamine D2 receptor (DRD2) small molecule agonists, cell-based qHTS assay (AID 1963594); also: nearly all actives have a fitted effect of over 35% in size
D(2) dopamine receptor (Homo sapiens), sequence (P14416 whole entry, looked up): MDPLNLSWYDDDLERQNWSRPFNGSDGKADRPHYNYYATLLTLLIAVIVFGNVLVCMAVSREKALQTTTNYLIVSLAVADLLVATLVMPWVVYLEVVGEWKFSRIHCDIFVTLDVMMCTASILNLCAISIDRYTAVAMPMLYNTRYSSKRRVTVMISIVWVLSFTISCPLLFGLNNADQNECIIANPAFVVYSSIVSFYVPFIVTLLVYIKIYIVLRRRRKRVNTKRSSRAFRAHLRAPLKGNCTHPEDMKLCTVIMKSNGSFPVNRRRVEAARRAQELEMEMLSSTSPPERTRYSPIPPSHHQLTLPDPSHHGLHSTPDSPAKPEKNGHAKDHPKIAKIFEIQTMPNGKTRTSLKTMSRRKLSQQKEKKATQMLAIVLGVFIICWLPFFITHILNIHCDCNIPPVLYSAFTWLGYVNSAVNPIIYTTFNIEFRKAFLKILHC
Method in brief: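 cAMP accumulation in DRD2-HEK293 cells measured by HTRF after 1 h detection; compounds added 10 min before NKH477 (200nM […]) forskolin-analogue stimulation, 30 min at room temperature, with Ro20-1724 present at 0.1 mM final.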

[18] = biological target: D(2) dopamine receptor (Homo sapiens) (UniProt P14416); experiment: Dopamine D2 receptor (DRD2) small molecule antagonists, cell-based qHTS assay (AID 1963595; active = well fitted inhibition curve with a large enough effect in the signal ratio in the repeat runs, with a control signal flat; the % refers to the signal ratio)
Method in brief: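 Human DRD2 antagonist qHTS measuring cAMP by HTRF. The cells are exposed to compound for 10 min, then to NKH477 (200 nM) and quinpirole (12 nM) for 30 min at RT, with Ro20-1724 (0.1 mM) present throughout.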

[19] = biological target: 5-hydroxytryptamine receptor 2A (Homo sapiens) (UniProt P28223); experiment: 5-hydroxytryptamine receptor 2A (HTR2A) small molecule antagonists, cell-based qHTS assay (AID 1963586); also: nearly all actives have a fitted effect of over 45% in size
Method in brief: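 Antagonist-mode intracellular calcium assay: DOI (4 nM) added after 5 min compound pre-incubation at room temperature to dye-loaded HTR2A-CHO cells. Fluorescence followed for 3 min, sampled every second.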

[20] = p53 small molecule agonists, cell-based qHTS assay: qHTS cell viability counter screen (AID 1963581); also: nearly all actives have a fitted effect of over 45% in size; also: potency is read from the fitted curve at half-maximal effect
Method in brief: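 Following 5 h attachment, HCT-116 p53RE-bla cells took up compound for 16 h at 37 C; the reporter was read with B/G FRET substrate (2 h RT), and viability then via CellTiter-Glo ATP luminescence.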

Measured: Potency

OC[C@H]1O[C@@H](O[C@H]2[C@H](O)[C@@H](O)[C@H](O)O[C@@H]2CO)[C@H](O)[C@@H](O)[C@H]1O
not listed: [19] | [20]
inactive: all other assays above

C=C1CC/C=C(\C)CC[C@@H]2[C@@H]1CC2(C)C
not listed: [8] | [14] | [16] | [20]
inactive: all other assays above

Cc1cc(C)c(C(=O)O)c(C)c1
not listed: [5]
inactive: all other assays above

Cc1c(O)cccc1C(=O)N[C@@H](CSc1ccccc1)[C@H](O)CN1C[C@H]2CCCC[C@H]2C[C@H]1C(=O)NC(C)(C)C
inactive: [1] | [2] | [3] | [5] | [6] | [7] | [8] | [17] | [18]

O=C1c2c(O)ccc(Nc3ccc(CCO)cc3)c2C(=O)c2c([N+](=O)[O-])ccc(O)c21
active: [1] 30.6 µM
not listed: [9] | [13] | [14] | [15] | [16] | [17] | [18]
inactive: all other assays above

CC(C)(c1cc(Br)c(O)c(Br)c1)c1cc(Br)c(O)c(Br)c1
active: [7] 16.2 µM and 36.3 µM | [20] 36.2 µM and 40.7 µM | [10] 48.8 µM
not listed: [5] | [8] | [9] | [16] | [17] | [19]
inactive: all other assays above

CCN[C@H]1CN(CCCOC)S(=O)(=O)c2sc(S(N)(=O)=O)cc21
not listed: [12] | [17] | [19]
inactive: all other assays above

CCC(=O)OCc1ccc(OC)cc1
not listed: [7] | [15]
inactive: all other assays above
